The panel holds about 79,000 compounds, 15% with a hit somewhere; the sample as a whole holds those more often. A number with no mark means an inactive call. The source made the active and inactive calls. Rule as the data show it: active = growth inhibition above about 70%; inactive = the rest.
Legend:
[1] = NCI Yeast Anticancer Drug Screen. Data for the rad52 strain (AID 147);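 also: 0% = growth of vehicle-treated control cultures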; conditions: S. cerevisiae rad52 mutant growth inhibition, hits give high values
Outline: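 Growth of repair-deficient yeast cells was compared between compound-treated and vehicle-treated cultures to give percent inhibition.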

[2] = NCI Yeast Anticancer Drug Screen. Data for the wt1 strain (AID 149);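 also: 0% = growth of vehicle-treated wt1 cultures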; conditions: S. cerevisiae wt1 strain (SPY 50644) growth inhibition, hits give high values
Outline: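 Compounds are added to wt1 yeast cultures. Growth is then measured. Inhibition is expressed relative to vehicle-treated controls.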

[3] = NCI Yeast Anticancer Drug Screen. Data for the rad50EPP+ strain (AID 151);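 also: 0% = growth of vehicle-treated control cultures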; conditions: S. cerevisiae rad50 mutant strain, hits give high values
Outline: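 Measured: growth inhibition of rad50EPP+ yeast. Reference: vehicle-treated controls. Screen uses strains with defined genetic alterations in DNA damage repair or cell cycle control.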

[4] = NCI Yeast Anticancer Drug Screen. Data for the mgt1 strain (AID 153); conditions: S. cerevisiae mgt1 mutant growth inhibition, hits give high values
Outline: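 Compounds were applied to mgt1 mutant yeast, and growth was then compared against vehicle-treated control cultures to give percent inhibition.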

[5] = NCI Yeast Anticancer Drug Screen. Data for the rad50 strain (AID 155);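 also: 0% = growth of vehicle-only cultures of the same strain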; conditions: S. cerevisiae rad50 strain growth inhibition, hits give high values
Outline: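 Inhibition values express reduced yeast growth in compound-treated cultures relative to vehicle-treated controls.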

[6] = NCI Yeast Anticancer Drug Screen. Data for the mec2-1 strain (AID 157); conditions: S. cerevisiae mec2-1 strain, hits give high values
Outline: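 Compounds were applied to mec2-1 yeast cells. Their growth was then compared with that of vehicle-treated cultures to give growth inhibition.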

[7] = NCI Yeast Anticancer Drug Screen. Data for the rad14 strain (AID 159);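 also: 0% = growth of vehicle-treated control cultures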; conditions: S. cerevisiae rad14 strain growth inhibition, hits give high values
Outline: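 A mutant yeast strain defective in DNA damage repair is treated with compound; inhibition of its growth is scored against untreated, vehicle-exposed cultures.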

[8] = NCI Yeast Anticancer Drug Screen. Data for the sgs1 mgt1 strain (AID 161);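 also: 0% = growth of cultures given vehicle only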; conditions: S. cerevisiae sgs1 mgt1 strain, hits give high values
Outline: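 Yeast cells carrying a defined DNA-repair defect were exposed to test compounds. Growth inhibition was measured relative to vehicle-treated controls.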

[9] = NCI Yeast Anticancer Drug Screen. Data for the CLN2oe strain (AID 163);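 also: 0% = growth of vehicle-only control cultures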; conditions: S. cerevisiae CLN2oe strain, hits give high values
Outline: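 Cells of an engineered yeast line with disturbed cell-cycle regulation are treated with compound. Inhibition of growth is then calculated relative to the vehicle-treated reference.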

[10] = NCI Yeast Anticancer Drug Screen. Data for the cln2 rad14 strain (AID 165);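 also: 0% = growth equal to vehicle treated cultures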; conditions: S. cerevisiae cln2 rad14 strain, hits give high values
Outline: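 Strain: cln2 rad14 yeast, altered in cell cycle control and DNA damage repair. Read-out: growth inhibition vs vehicle.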

[11] = NCI Yeast Anticancer Drug Screen. Data for the bub3 strain (AID 167); conditions: S. cerevisiae bub3 mutant strain, hits give high values
Outline: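 Steps: expose the mutant yeast strain to compound; grow alongside vehicle-treated cultures; measure growth; express inhibition against the vehicle cultures.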

[12] = NCI Yeast Anticancer Drug Screen. Data for the wt2 strain (AID 169);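 also: 0% = growth of vehicle-treated yeast cultures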; conditions: S. cerevisiae wt2 strain growth inhibition, hits give high values
Outline: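 Growth of compound-treated yeast is measured and expressed as inhibition relative to vehicle-only controls.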

[13] = NCI Yeast Anticancer Drug Screen. Data for the mlh1 strain (AID 171);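 also: 0% = growth of vehicle-treated control cultures of the same strain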; conditions: S. cerevisiae mlh1 strain growth inhibition, hits give high values
Outline: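 Test agents were incubated with yeast bearing a defined DNA damage repair or cell cycle control alteration; values are growth inhibition normalised to vehicle-treated cultures.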

[14] = NCI Yeast Anticancer Drug Screen. Data for the sgs1 strain (AID 173);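 also: 0% = growth of vehicle-only control cultures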; conditions: S. cerevisiae sgs1 mutant, hits give high values
Outline: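 Strain with an altered DNA repair or cell cycle pathway exposed to compound. Growth then measured. Value = inhibition versus vehicle control.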

[15] = NCI Yeast Anticancer Drug Screen. Data for the mlh1 rad18 strain (AID 175); conditions: S. cerevisiae mlh1 rad18 strain growth inhibition, hits give high values
Outline: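 A repair-deficient yeast strain is exposed to test compound, and growth is scored relative to vehicle-treated controls.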

[16] = NCI Yeast Anticancer Drug Screen. Data for the rad18 strain (AID 177); conditions: S. cerevisiae rad18 mutant growth inhibition, hits give high values
Outline: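 DNA-repair-defective yeast; compound treatment; growth inhibition scored against vehicle.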

[17] = at 5.0 µM (retest, dose inferred, filed as 0.5)
[18] = at 50.0 µM (retest, dose inferred, filed as 5.0)

## CCCNCC(=O)O[C@]1(CC)C(=O)OCc2c1cc1n(c2=O)Cc2cc3ccccc3nc2-1
[1]; at 1.2 µM
  growth inhibition: 80% (active)
[1]; at 3.7 µM
  growth inhibition: 90% (active)
[1]; at 11.0 µM
  growth inhibition: 94% (active)
[1]; at 33.0 µM
  growth inhibition: 95% (active)
[1]; at 100.0 µM
  growth inhibition: 96% (active)
[2]; at 1.2 µM
  growth inhibition: 13%
[2]; at 3.7 µM
  growth inhibition: 12%
[2]; at 11.0 µM
  growth inhibition: 28%
[2]; at 33.0 µM
  growth inhibition: 62%
[2]; at 100.0 µM
  growth inhibition: 85% (active)
[3]; at 1.2 µM
  growth inhibition: 29%
[3]; at 3.7 µM
  growth inhibition: 72% (active)
[3]; at 11.0 µM
  growth inhibition: 81% (active)
[3]; at 33.0 µM
  growth inhibition: 89% (active)
[3]; at 100.0 µM
  growth inhibition: 93% (active)
[4]; at 1.2 µM
  growth inhibition: 21%
[4]; at 3.7 µM
  growth inhibition: 25%
[4]; at 11.0 µM
  growth inhibition: 34%
[4]; at 33.0 µM
  growth inhibition: 63%
[4]; at 100.0 µM
  growth inhibition: 86% (active)
[5]; at 1.2 µM
  growth inhibition: 83% (active)
[5]; at 3.7 µM
  growth inhibition: 88% (active)
[5]; [17]
  growth inhibition: 78% (active)
[5]; at 11.0 µM
  growth inhibition: 92% (active)
[5]; at 33.0 µM
  growth inhibition: 92% (active)
[5]; [18]
  growth inhibition: 90% (active)
[5]; at 50.0 µM
  growth inhibition: 82.5% (active)
[5]; at 100.0 µM
  growth inhibition: 92% (active)
[6]; at 1.2 µM
  growth inhibition: 19%
[6]; at 3.7 µM
  growth inhibition: 33%
[6]; [17]
  growth inhibition: -5%
[6]; at 11.0 µM
  growth inhibition: 75% (active)
[6]; at 33.0 µM
  growth inhibition: 90% (active)
[6]; [18]
  growth inhibition: 86% (active)
[6]; at 50.0 µM
  growth inhibition: 88.1% (active)
[6]; at 100.0 µM
  growth inhibition: 93% (active)
[7]; at 1.2 µM
  growth inhibition: 3%
[7]; at 3.7 µM
  growth inhibition: 0%
[7]; at 11.0 µM
  growth inhibition: 16%
[7]; at 33.0 µM
  growth inhibition: 66%
[7]; at 100.0 µM
  growth inhibition: 87% (active)
[8]; [17]
  growth inhibition: 28%
[8]; [18]
  growth inhibition: 82% (active)
[8]; at 50.0 µM
  growth inhibition: 79% (active)
[9]; at 1.2 µM
  growth inhibition: 31%
[9]; at 3.7 µM
  growth inhibition: 34%
[9]; at 11.0 µM
  growth inhibition: 41%
[9]; at 33.0 µM
  growth inhibition: 71% (active)
[9]; at 100.0 µM
  growth inhibition: 86% (active)
[10]; [17]
  growth inhibition: 0%
[10]; [18]
  growth inhibition: 51%
[10]; at 50.0 µM
  growth inhibition: 64.5%
[11]; at 1.2 µM
  growth inhibition: 17%
[11]; at 3.7 µM
  growth inhibition: 12%
[11]; [17]
  growth inhibition: -9%
[11]; at 11.0 µM
  growth inhibition: 28%
[11]; at 33.0 µM
  growth inhibition: 69%
[11]; [18]
  growth inhibition: 68%
[11]; at 50.0 µM
  growth inhibition: 76.3% (active)
[11]; at 100.0 µM
  growth inhibition: 88% (active)
[12]; at 1.2 µM
  growth inhibition: -22%
[12]; at 3.7 µM
  growth inhibition: -32%
[12]; at 11.0 µM
  growth inhibition: -19%
[12]; at 33.0 µM
  growth inhibition: 37%
[12]; at 100.0 µM
  growth inhibition: 82% (active)
[13]; at 1.2 µM
  growth inhibition: 24%
[13]; at 3.7 µM
  growth inhibition: 7%
[13]; at 11.0 µM
  growth inhibition: 16%
[13]; at 33.0 µM
  growth inhibition: 61%
[13]; at 100.0 µM
  growth inhibition: 83% (active)
[14]; at 1.2 µM
  growth inhibition: 26%
[14]; at 3.7 µM
  growth inhibition: 30%
[14]; at 11.0 µM
  growth inhibition: 51%
[14]; at 33.0 µM
  growth inhibition: 82% (active)
[14]; at 100.0 µM
  growth inhibition: 90% (active)
[15]; [17]
  growth inhibition: 2%
[15]; [18]
  growth inhibition: 72% (active)
[15]; at 50.0 µM
  growth inhibition: 83.1% (active)
[16]; at 1.2 µM
  growth inhibition: 25%
[16]; at 3.7 µM
  growth inhibition: 34%
[16]; at 11.0 µM
  growth inhibition: 46%
[16]; at 33.0 µM
  growth inhibition: 75% (active)
[16]; at 100.0 µM
  growth inhibition: 84% (active)

## Cc1cc(C)c2[s+]snc2c1
[1]; at 1.2 µM
  growth inhibition: 12%
[1]; at 3.7 µM
  growth inhibition: 7%
[1]; at 11.0 µM
  growth inhibition: 16%
[1]; at 33.0 µM
  growth inhibition: 29%
[1]; at 100.0 µM
  growth inhibition: 54%
[2]; at 1.2 µM
  growth inhibition: -36%
[2]; at 3.7 µM
  growth inhibition: 1%
[2]; at 11.0 µM
  growth inhibition: 1%
[2]; at 33.0 µM
  growth inhibition: 9%
[2]; at 100.0 µM
  growth inhibition: 26%
[3]; at 1.2 µM
  growth inhibition: 1%
[3]; at 3.7 µM
  growth inhibition: 5%
[3]; at 11.0 µM
  growth inhibition: 5%
[3]; at 33.0 µM
  growth inhibition: 20%
[3]; at 100.0 µM
  growth inhibition: 80% (active)
[4]; at 1.2 µM
  growth inhibition: 1%
[4]; at 3.7 µM
  growth inhibition: 3%
[4]; at 11.0 µM
  growth inhibition: 6%
[4]; at 33.0 µM
  growth inhibition: 12%
[4]; at 100.0 µM
  growth inhibition: 23%
[5]; at 1.2 µM
  growth inhibition: 0%
[5]; at 3.7 µM
  growth inhibition: 1%
[5]; [17]
  growth inhibition: -5%
[5]; at 11.0 µM
  growth inhibition: 3%
[5]; at 33.0 µM
  growth inhibition: 9%
[5]; [18]
  growth inhibition: 23%
[5]; at 50.0 µM
  growth inhibition: 50.5%
[5]; at 100.0 µM
  growth inhibition: 20%
[6]; at 1.2 µM
  growth inhibition: -3%
[6]; at 3.7 µM
  growth inhibition: -5%
[6]; [17]
  growth inhibition: -6%
[6]; at 11.0 µM
  growth inhibition: -3%
[6]; at 33.0 µM
  growth inhibition: 10%
[6]; [18]
  growth inhibition: 68%
[6]; at 50.0 µM
  growth inhibition: 50.2%
[6]; at 100.0 µM
  growth inhibition: 29%
[7]; at 1.2 µM
  growth inhibition: 2%
[7]; at 3.7 µM
  growth inhibition: 4%
[7]; at 11.0 µM
  growth inhibition: 5%
[7]; at 33.0 µM
  growth inhibition: 9%
[7]; at 100.0 µM
  growth inhibition: 21%
[8]; [17]
  growth inhibition: -1%
[8]; [18]
  growth inhibition: 31%
[8]; at 50.0 µM
  growth inhibition: 79% (active)
[9]; at 1.2 µM
  growth inhibition: -7%
[9]; at 3.7 µM
  growth inhibition: -7%
[9]; at 11.0 µM
  growth inhibition: -4%
[9]; at 33.0 µM
  growth inhibition: -1%
[9]; at 100.0 µM
  growth inhibition: 17%
[10]; [17]
  growth inhibition: -19%
[10]; [18]
  growth inhibition: 19%
[10]; at 50.0 µM
  growth inhibition: 33.1%
[11]; at 1.2 µM
  growth inhibition: -4%
[11]; at 3.7 µM
  growth inhibition: -4%
[11]; [17]
  growth inhibition: -5%
[11]; at 11.0 µM
  growth inhibition: -5%
[11]; at 33.0 µM
  growth inhibition: 1%
[11]; [18]
  growth inhibition: 61%
[11]; at 50.0 µM
  growth inhibition: 52%
[11]; at 100.0 µM
  growth inhibition: 30%
[12]; at 1.2 µM
  growth inhibition: -2%
[12]; at 3.7 µM
  growth inhibition: 1%
[12]; at 11.0 µM
  growth inhibition: 3%
[12]; at 33.0 µM
  growth inhibition: 7%
[12]; at 100.0 µM
  growth inhibition: 30%
[13]; at 1.2 µM
  growth inhibition: 1%
[13]; at 3.7 µM
  growth inhibition: 1%
[13]; at 11.0 µM
  growth inhibition: 0%
[13]; at 33.0 µM
  growth inhibition: 4%
[13]; at 100.0 µM
  growth inhibition: 19%
[14]; at 1.2 µM
  growth inhibition: 4%
[14]; at 3.7 µM
  growth inhibition: 7%
[14]; at 11.0 µM
  growth inhibition: 8%
[14]; at 33.0 µM
  growth inhibition: 17%
[14]; at 100.0 µM
  growth inhibition: 36%
[15]; [17]
  growth inhibition: 2%
[15]; [18]
  growth inhibition: 34%
[15]; at 50.0 µM
  growth inhibition: 76% (active)
[16]; at 1.2 µM
  growth inhibition: 7%
[16]; at 3.7 µM
  growth inhibition: 9%
[16]; at 11.0 µM
  growth inhibition: 6%
[16]; at 33.0 µM
  growth inhibition: 27%
[16]; at 100.0 µM
  growth inhibition: 49%

From PubChem BioAssay (NCI)
